test system: SGK; details: concentration: 1 μM,replicates: in singlicate; n = 1
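Further: KINOMEscan kinase panel screen.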

| Structure (SMILES) | %Inh [%] |
| --- | --- |
| COc1cccc(C2=C(Nc3cccc(Cl)c3)C(=O)NC2=O)c1 [SB-341556] | 3 |
| CCn1c(-c2nonc2N)nc2cncc(CNC3CCNCC3)c21.Cl [SB-747651] | 0 |
| Cn1ccc2ncnc(Oc3ccc(NC(=O)Nc4cncc(C(F)(F)F)c4)c(Cl)c3)c21 | 0 |
| CN(c1ccccc1CNc1nc(Nc2ccc3c(c2)CC(=O)N3)ncc1C(F)(F)F)S(C)(=O)=O | 18 |
| COc1cccc(CNC(=O)NC2CCN(c3ccnc(Nc4cc(OC)c(OC)c(OC)c4)n3)C2)c1 (stereo not shown) [GSK1379765] | 0 |
| COc1cc(Nc2nccc(N3CCC(NC(=O)c4cccc(C#N)c4)C3)n2)cc(OC)c1OC (stereo not shown) [GSK1379751] | 3 |
| COc1cc2nccc(Nc3ccc(Oc4ccccc4)cc3)c2cc1OC.Cl [GI261656] | 0 |
| O=C(Nc1cccc(C(F)(F)F)c1)c1cccc(Oc2ccc3nccn3n2)c1 | 9 |
| Nc1nccc(-c2ccc3c(N)n[nH]c3c2)n1 [GSK1034945] | 0 |
| C[C@@H](Oc1cc(-n2cnc3cc(-c4cnn(C)c4)ccc32)sc1C(N)=O)c1ccccc1Cl [GSK580432] | 0 |
| CCNCC(Cc1ccccc1)NC(=O)c1cc(Br)c(-c2ccnc3[nH]ccc23)s1.Cl.Cl (stereo not shown) [GSK1383280] | 65 |
| O=C(Nc1ccc(Oc2ccc3nc(NC(=O)C4CC4)cn3n2)c(F)c1)c1cccn(-c2ccccc2)c1=O | 0 |
| N#Cc1cccc(C(=O)NC2CCN(c3ccnc(Nc4ccc(F)cc4)n3)C2)c1 (stereo not shown) [GSK1379708] | 0 |
